PubChem BioAssay AID1159580 (chemical genetic matrix, 2015)
Several values for one entry are separate records, joined by “and”; a condition that tells them apart may be missing. Identical values can stand only once. Out of some 5,500 compounds screened, about 2,000 (36%) were called active. Roughly 18% stayed inconclusive and do not appear here. Cut-off read from the data, not from the text of the source: active = normalized growth mostly below about 0.91 (no sharp cut-off); inconclusive = no clear call, values can overlap the other calls; inactive = mostly above about 0.92. This is one part of the list.

Experiment: chemical genetic growth profiling, strain panel (AID 1159580);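 note: tested at 20 µM; growth read once vehicle control cultures reached saturation at 30 °C; 1 = growth at the plate median or of vehicle wells; lower values mean less growth of the strain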
Settings: S. cerevisiae deletion strains, growth OD

Measured: normalized growth

CCOC(=O)c1c(C)cc(O)cc1O
active: locus YAL030W, strain snc1, stronger effect = lower value 0.928 | locus YBR009C, strain hhf1, stronger effect = lower value 0.896 | locus YBR231C, strain swc5, stronger effect = lower value 0.897 | locus YCL011C, strain gbp2, stronger effect = lower value 0.891 | locus YDL134C, strain PPH21, stronger effect = lower value 0.874 | locus YDL185W, strain tfp1, stronger effect = lower value 0.896 | locus YDL192W, strain arf1, stronger effect = lower value 0.896 | locus YDR001C, strain nth1, stronger effect = lower value 0.909 | locus YDR101C, strain arx1, stronger effect = lower value 0.915 | locus YDR318W, strain mcm21, stronger effect = lower value 0.893 | locus YDR388W, stronger effect = lower value 0.916 | locus YDR502C, strain sam2, stronger effect = lower value 0.844 | locus YER015W, strain faa2, stronger effect = lower value 0.924 | locus YER110C, stronger effect = lower value 0.882 | locus YER155C, strain BEM2 (second series), stronger effect = lower value 0.857 | locus YGL078C, strain dbp3, stronger effect = lower value 0.912 | locus YGL086W, strain mad1, stronger effect = lower value 0.883 | locus YGL240W, strain doc1, stronger effect = lower value 0.887 | locus YGL248W, strain PDE1, stronger effect = lower value 0.877 | locus YGR135W, strain pre9, stronger effect = lower value 0.823 | locus YHR027C, strain rpn1, stronger effect = lower value 0.917 | locus YHR079C, strain IRE1 (second series), stronger effect = lower value 0.919 | locus YHR094C, strain hxt1, stronger effect = lower value 0.919 | locus YHR142W, strain chs7, stronger effect = lower value 0.866 | locus YHR200W, strain rpn10, stronger effect = lower value 0.864 | locus YIR030C, strain dcg1, stronger effect = lower value 0.913 | locus YJL095W, strain BCK1 (second series), stronger effect = lower value 0.917 | locus YJL164C, strain tpk1, stronger effect = lower value 0.903 | locus YJL168C, strain set2, stronger effect = lower value 0.931 | locus YKL068W, stronger effect = lower value 0.928 | locus YKL085W, strain MDH1 (second series), stronger effect = lower value 0.912 | locus YKL085W, strain MDH1, stronger effect = lower value 0.912 | locus YKR001C, strain vps1, stronger effect = lower value 0.732 | locus YLL041C, strain sdh2, stronger effect = lower value 0.917 | locus YLR039C, strain RIC1, stronger effect = lower value 0.604 | locus YLR258W, strain gsy2, stronger effect = lower value 0.906 | locus YLR262C, strain YPT6, stronger effect = lower value 0.556 | locus YLR330W, strain CHS5, stronger effect = lower value 0.876 | locus YLR370C, strain arc18, stronger effect = lower value 0.895 | locus YLR371W, strain rom2, stronger effect = lower value 0.767 | locus YLR418C, strain cdc73, stronger effect = lower value 0.758 | locus YML016C, strain PPZ1, stronger effect = lower value 0.888 | locus YML032C, strain rad52, stronger effect = lower value 0.897 | locus YML124C, strain tub3, stronger effect = lower value 0.911 | locus YMR078C, strain ctf18, stronger effect = lower value 0.881 | locus YMR223W, strain ubp8, stronger effect = lower value 0.898 | locus YNL233W, strain BNI4, stronger effect = lower value 0.788 | locus YNL248C, strain rpa49, stronger effect = lower value 0.872 | locus YNL250W, strain rad50, stronger effect = lower value 0.862 | locus YNL271C, strain bni1, stronger effect = lower value 0.906 | locus YNL307C, strain MCK1, stronger effect = lower value 0.846 | locus YOL147C, strain pex11, stronger effect = lower value 0.912 | locus YOR001W, strain rrp6, stronger effect = lower value 0.89 | locus YOR069W, strain VPS5, stronger effect = lower value 0.924 | locus YOR106W, strain vam3, stronger effect = lower value 0.855 | locus YOR144C, strain elg1, stronger effect = lower value 0.913 | locus YOR265W, strain rbl2, stronger effect = lower value 0.913 | locus YOR270C, strain vph1, stronger effect = lower value 0.721 | locus YOR316C, strain cot1, stronger effect = lower value 0.917 | locus YPL078C, strain atp4, stronger effect = lower value 0.887 | locus YPR119W, strain clb2, stronger effect = lower value 0.904 | locus YPR141C, strain kar3, stronger effect = lower value 0.901 | locus YPR163C, strain tif3, stronger effect = lower value 0.908 | locus YPR167C, strain met16, stronger effect = lower value 0.891 | strain wtn01, stronger effect = lower value 0.892
inactive: locus YAL021C, strain ccr4, stronger effect = lower value 0.924 | locus YAL026C, strain drs2, stronger effect = lower value 0.946 | locus YBL061C, strain skt5, stronger effect = lower value 0.94 | locus YBR021W, strain FUR4, stronger effect = lower value 1.01 | locus YBR023C, strain chs3, stronger effect = lower value 0.922 | locus YBR171W, strain sec66, stronger effect = lower value 0.904 | locus YBR229C, strain ROT2, stronger effect = lower value 0.941 | locus YBR279W, strain paf1, stronger effect = lower value 0.947 | locus YCL016C, strain dcc1, stronger effect = lower value 0.921 | locus YCL029C, strain bik1, stronger effect = lower value 0.92 | locus YCL069W, strain vba3, stronger effect = lower value 0.939 | locus YCR088W, strain abp1, stronger effect = lower value 0.934 | locus YDL005C, strain med2, stronger effect = lower value 0.921 | locus YDL035C, strain GPR1, stronger effect = lower value 0.973 | locus YDL040C, strain nat1, stronger effect = lower value 0.94 | locus YDL074C, strain BRE1, stronger effect = lower value 0.923 | locus YDL101C, strain DUN1, stronger effect = lower value 0.917 | locus YDR069C, strain doa4, stronger effect = lower value 0.916 | locus YDR137W, strain rgp1, stronger effect = lower value 0.905 | locus YDR159W, strain sac3, stronger effect = lower value 0.887 | locus YDR162C, strain NBP2, stronger effect = lower value 0.87 | locus YDR195W, strain ref2 0.981 | locus YDR297W, strain sur2, stronger effect = lower value 0.93 | locus YDR334W, strain swr1, stronger effect = lower value 0.922 | locus YDR335W, strain msn5, stronger effect = lower value 0.935 | locus YDR392W, strain spt3, stronger effect = lower value 0.831 | locus YEL003W, strain gim4, stronger effect = lower value 0.947 | locus YEL037C, strain rad23, stronger effect = lower value 0.937 | locus YEL061C, strain CIN8 (second series), stronger effect = lower value 0.937 | locus YER016W, strain bim1, stronger effect = lower value 0.946 | locus YER111C, strain swi4, stronger effect = lower value 0.937 | locus YER155C, strain BEM2, stronger effect = lower value 0.927 | locus YER167W, strain BCK2, stronger effect = lower value 0.941 | locus YFR010W, strain ubp6, stronger effect = lower value 0.92 | locus YGL167C, strain pmr1, stronger effect = lower value 0.922 | locus YGL173C, strain kem1, stronger effect = lower value 0.928 | locus YGL227W, strain vid30, stronger effect = lower value 0.937 | locus YGL253W, strain hxk2, stronger effect = lower value 0.918 | locus YGR252W, strain gcn5, stronger effect = lower value 0.937 | locus YHR013C, strain ard1, stronger effect = lower value 0.941 | locus YHR030C, strain SLT2, stronger effect = lower value 0.93 | locus YHR079C, strain IRE1, stronger effect = lower value 0.918 | locus YHR129C, strain ARP1, stronger effect = lower value 0.924 | locus YIL066C, strain RNR3, stronger effect = lower value 0.951 | locus YIL073C, strain SPO22, stronger effect = lower value 0.888 | locus YIL125W, strain kgd1, stronger effect = lower value 0.945 | locus YJL092W, strain hpr5, stronger effect = lower value 0.923 | locus YJL115W, strain asf1, stronger effect = lower value 0.939 | locus YJL129C, strain trk1, stronger effect = lower value 0.929 | locus YJL134W, strain LCB3, stronger effect = lower value 0.931 | locus YJL154C, strain vps35, stronger effect = lower value 0.922 | locus YJL166W, strain qcr8, stronger effect = lower value 0.908 | locus YJL187C, strain SWE1 (second series), stronger effect = lower value 0.878 | locus YJL187C, strain SWE1, stronger effect = lower value 0.931 | locus YJR043C, strain POL32, stronger effect = lower value 0.965 | locus YJR066W, strain TOR1, stronger effect = lower value 0.853 | locus YKL009W, strain mrt4, stronger effect = lower value 0.924 | locus YKL160W, strain elf1, stronger effect = lower value 0.911 | locus YKR026C, strain gcn3, stronger effect = lower value 0.929 | locus YKR091W, strain srl3, stronger effect = lower value 0.942 | locus YLL001W, strain dnm1, stronger effect = lower value 0.919 | locus YLL026W, stronger effect = lower value 0.935 | locus YLR027C, strain aat2, stronger effect = lower value 0.93 | locus YLR058C, strain SHM2, stronger effect = lower value 0.906 | locus YLR102C, strain apc9, stronger effect = lower value 0.941 | locus YLR113W, strain HOG1, stronger effect = lower value 0.925 | locus YLR221C, strain rsa3, stronger effect = lower value 0.931 | locus YLR262C, strain YPT6 (second series), stronger effect = lower value 0.857 | locus YLR268W, strain sec22, stronger effect = lower value 0.964 | locus YLR320W, strain mms22, stronger effect = lower value 0.916 | locus YLR342W, strain FKS1, stronger effect = lower value 0.941 | locus YLR357W, strain rsc2, stronger effect = lower value 0.909 | locus YLR384C, strain iki3, stronger effect = lower value 0.937 | locus YML120C, strain ndi1, stronger effect = lower value 0.926 | locus YMR058W, strain fet3, stronger effect = lower value 0.914 | locus YMR125W, strain sto1, stronger effect = lower value 0.907 | locus YMR129W, stronger effect = lower value 0.949 | locus YMR205C, strain PFK2, stronger effect = lower value 0.91 | locus YMR231W, strain pep5, stronger effect = lower value 0.984 | locus YMR307W, strain GAS1, stronger effect = lower value 1.06 | locus YNL067W, strain RPL9B, stronger effect = lower value 0.899 | locus YNL071W, strain lat1, stronger effect = lower value 0.926 | locus YNL128W, strain TEP1, stronger effect = lower value 0.933 | locus YNL153C, strain GIM3, stronger effect = lower value 0.9 | locus YNL183C, strain NPR1, stronger effect = lower value 0.869 | locus YNL209W, strain ssb2, stronger effect = lower value 0.97 | locus YNL298W, strain CLA4, stronger effect = lower value 0.953 | locus YNL322C, strain KRE1 (second series), stronger effect = lower value 0.935 | locus YNR049C, strain mso1, stronger effect = lower value 0.92 | locus YNR052C, strain pop2, stronger effect = lower value 0.949 | locus YOL006C, strain TOP1, stronger effect = lower value 0.578 | locus YOL012C, strain htz1 1.06 | locus YOR061W, strain CKA2, stronger effect = lower value 0.957 | locus YOR070C, strain gyp1, stronger effect = lower value 0.951 | locus YOR080W, strain dia2, stronger effect = lower value 0.942 | locus YOR083W, strain WHI5, stronger effect = lower value 0.89 | locus YOR136W, strain idh2, stronger effect = lower value 0.928 | locus YOR184W, strain ser1, stronger effect = lower value 0.915 | locus YOR231W, strain MKK1, stronger effect = lower value 0.905 | locus YOR290C, strain snf2, stronger effect = lower value 0.88 | locus YPL051W, strain arl3, stronger effect = lower value 0.956 | locus YPL055C, strain LGE1, stronger effect = lower value 0.922 | locus YPL106C, strain sse1, stronger effect = lower value 0.88 | locus YPL240C, strain hsp82, stronger effect = lower value 0.952 | locus YPL256C, strain CLN2, stronger effect = lower value 0.839
0.787 (active) and 0.917 (inactive): locus YJL095W, strain BCK1, stronger effect = lower value
